{"source": "PubChem BioAssay AID2578", "about": "(National Center for Advancing Translational Sciences (NCATS), 2010)", "note": "The source made the active and inactive calls. Calls come from the whole dose curve; as a rule, active = well fitted curve in the direction sought with a large enough effect; inactive = no such curve, though single readings can be large or run the other way.", "data": [{"molecular_target": "Alpha-galactosidase A (Homo sapiens) (UniProt P06280)", "sequence (P06280 whole entry, looked up)": "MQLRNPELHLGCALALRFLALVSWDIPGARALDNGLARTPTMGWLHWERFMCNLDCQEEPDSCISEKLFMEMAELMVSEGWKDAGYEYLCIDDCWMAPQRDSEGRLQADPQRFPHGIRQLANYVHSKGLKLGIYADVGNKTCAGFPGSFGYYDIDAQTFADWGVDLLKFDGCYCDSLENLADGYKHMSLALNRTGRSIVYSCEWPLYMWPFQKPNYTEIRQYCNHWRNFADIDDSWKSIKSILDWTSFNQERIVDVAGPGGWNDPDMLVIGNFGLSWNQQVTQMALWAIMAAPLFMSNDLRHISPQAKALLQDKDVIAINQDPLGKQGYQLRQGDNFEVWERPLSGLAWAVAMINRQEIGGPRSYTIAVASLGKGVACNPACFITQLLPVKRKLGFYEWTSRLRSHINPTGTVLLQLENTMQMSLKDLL", "assay": "qHTS Assay for Inhibitors and Activators of N370S glucocerebrosidase as a Potential Chaperone Treatment of Gaucher Disease: Alpha-Galactosidase Counterscreen", "settings": "purified enzyme, 4-MU-alpha-Gal fluorescence, 20 min; series mostly up to 57.5 µM; activity change, negative = inhibition: at the top concentration", "excerpt": "NIH Chemical Genomics Center [NCGC] NIH Molecular Libraries Probe Production Centers Network [MLPCN] MLPCN Grant: MH086442-01 Assay Submitter (PI): Wei Zheng Glucocerebrosidase (GC) catalyzes the hydrolysis of beta-glucocerebroside to glucose and ceramide in lysosomes. Mutations in the glucocerebrosidase gene result in Gaucher disease, an autosomal recessive lysosomal storage disorder. Many of the mutations encountered in patients with Gaucher disease are missense alterations that may cause misfolding, decreased stability and/or mistrafficking of this lysosomal protein. […] These inhibitors include iminosugar analogs and three non-iminosugar inhibitors identified from a previous HTS of 62,000 compounds with the wild type recombinant enzyme. However, the enhancement of enzyme activity by the chaperone action of an enzyme inhibitor must be balanced against the direct inhibition of the enzyme. An enzyme activator could also function as a chaperone by binding to the enzyme and helping to correct its misfolding and mistrafficking. While activators for GC have not yet been identified, they may have better therapeutic potential than inhibitors. Therefore the discovery and development of chemical activators may provide a new strategy for the chaperone therapy. To characterize compound selectivity, selected hits from the primary screen were screened against purified alpha-galactosidase, a related sugar hydrolase. Alpha-galactosidase is a homodimeric glycoprotein that hydrolyzes the terminal alpha-galactosyl moieties from glycolipids and glycoproteins.\nNCGC Assay Protocol Summary: This is a fluorogenic enzyme assay with 4-Methylumbelliferyl alpha-D-galactopyranoside as the substrate and human […] as the enzyme preparation. Upon the hydrolysis of this fluorogenic substrate, the resulting product, […]. 4-Methyllumbelliferone, can be excited at 365 nm and emits at 440 nm. This fluorescence which can be detected by a standard fluorescence plate reader. Data were normalized to the controls for basal activity (without enzyme) and 100% activity (with enzyme). In the AC50 values were determined from concentration-response data modeled with the standard Hill equation. Assay buffer: 50 mM citric acid (titrated with potassium phosphate to pH 4.5), 0.005% Tween-20, pH 4.5. (pH 4.5 is an optimal condition for this enzyme assay) 1536-well assay protocol for the human alpha-galactosidase: (1) Add 2 ul/well of enzyme (12 nM final) (2) Add 23 nL compounds in DMSO solution. The final titration was 0.7 nM to 77 uM. (3) Add 1 ul of substrate ([…]) (4) Incubate at room temperature for 20 min. (5) Add 2 ul stop solution (1M NaOH and 1M Glycine mixture, pH 10) (6) Detect the assay plate in a ViewLux plate reader (PerkinElmer) with Ex=365 nm and Em=440nm. Keywords: MLSMR, MLPCN, NIH Roadmap, qHTS, NCGC, : Alpha-galactosidase, Fabry Disease, pharmacological chaperone, chaperone therapy", "values": [{"smiles": "Cc1ccc(S(=O)(=O)N2CCN(c3nc(-c4cccs4)nc4ccccc34)CC2)cc1", "activity change, negative = inhibition": "-5.03% (inactive)"}, {"smiles": "CC(=O)c1ccc(S(=O)(=O)N2CCN(c3nc(-c4ccccc4)nc4ccccc34)CC2)cc1", "activity change, negative = inhibition": "-2.18% (inactive)"}, {"smiles": "O=S(=O)(c1ccc(C(F)(F)F)cc1)N1CCN(c2nc(-c3cccs3)nc3ccccc23)CC1", "activity change, negative = inhibition": "-9.68% (inactive)"}, {"smiles": "COc1ccc(-c2nc(N3CCN(S(=O)(=O)c4ccc(C)cc4)CC3)c3ccccc3n2)cc1", "activity change, negative = inhibition": "-1.79% (inactive)"}, {"smiles": "COc1ccc(-c2nc(N3CCN(S(=O)(=O)c4ccc(F)cc4)CC3)c3ccccc3n2)cc1", "activity change, negative = inhibition": "-10.8% (inactive)"}, {"smiles": "O=S(=O)(c1ccc2ccccc2c1)N1CCN(c2nc(-c3ccccc3)nc3ccccc23)CC1", "activity change, negative = inhibition": "-6.14% (inactive)"}, {"smiles": "O=S(=O)(c1ccc(Br)cc1)N1CCN(c2nc(-c3ccccc3)nc3ccccc23)CC1", "activity change, negative = inhibition": "-12.8% (inactive)"}, {"smiles": "O=[N+]([O-])c1ccccc1S(=O)(=O)N1CCN(c2nc(-c3cccs3)nc3ccccc23)CC1", "activity change, negative = inhibition": "-7.26% (inactive)"}, {"smiles": "O=S(=O)(c1ccccc1C(F)(F)F)N1CCN(c2nc(-c3cccs3)nc3ccccc23)CC1", "activity change, negative = inhibition": "-3.95% (inactive)"}, {"smiles": "O=S(=O)(c1ccccc1Br)N1CCN(c2nc(-c3cccs3)nc3ccccc23)CC1", "activity change, negative = inhibition": "-8.16% (inactive)"}, {"smiles": "O=S(=O)(c1ccc(F)cc1)N1CCN(c2nc(-c3ccccc3)nc3cc(Cl)ccc23)CC1", "activity change, negative = inhibition": "-14% (inactive)"}, {"smiles": "O=[N+]([O-])c1ccc(S(=O)(=O)N2CCN(c3nc(-c4cccs4)nc4ccccc34)CC2)cc1", "activity change, negative = inhibition": "-5.18% (inactive)"}, {"smiles": "CC(C)(C)c1ccc(S(=O)(=O)N2CCN(c3nc(-c4ccccc4)nc4ccccc34)CC2)cc1", "activity change, negative = inhibition": "-7.91% (inactive)"}, {"smiles": "O=S(=O)(c1cccc(C(F)(F)F)c1)N1CCN(c2nc(-c3cccs3)nc3ccccc23)CC1", "activity change, negative = inhibition": "-4.24% (inactive)"}, {"smiles": "O=S(=O)(c1ccc(Cl)cc1)N1CCN(c2nc(-c3ccc(F)cc3)nc3cc(Cl)ccc23)CC1", "activity change, negative = inhibition": "-2.54% (inactive)"}, {"smiles": "O=S(=O)(c1ccc(F)cc1)N1CCN(c2nc(-c3cccc(Br)c3)nc3ccccc23)CC1", "activity change, negative = inhibition": "-5.82% (inactive)"}, {"smiles": "N#Cc1ccccc1S(=O)(=O)N1CCN(c2nc(-c3cccs3)nc3ccccc23)CC1", "activity change, negative = inhibition": "-3.19% (inactive)"}, {"smiles": "O=S(=O)(c1ccc(Br)cc1)N1CCN(c2nc(-c3cccs3)nc3ccccc23)CC1", "activity change, negative = inhibition": "-8.57% (inactive)"}, {"smiles": "O=S(=O)(c1cccc(C(F)(F)F)c1)N1CCN(c2nc(-c3ccccc3)nc3ccccc23)CC1", "activity change, negative = inhibition": "-10.1% (inactive)"}, {"smiles": "N#Cc1ccc(S(=O)(=O)N2CCN(c3nc(-c4cccs4)nc4ccccc34)CC2)cc1", "activity change, negative = inhibition": "-2.99% (inactive)"}, {"smiles": "NS(=O)(=O)c1ccc(S(=O)(=O)N2CCN(c3nc(-c4ccccc4)nc4ccccc34)CC2)cc1", "activity change, negative = inhibition": "-14.3% (inactive)"}, {"smiles": "O=S(=O)(c1ccc(Cl)cc1)N1CCN(c2nc(-c3cccs3)nc3ccccc23)CC1", "activity change, negative = inhibition": "-5.18% (inactive)"}, {"smiles": "NS(=O)(=O)c1ccc(S(=O)(=O)N2CCN(c3nc(-c4cccs4)nc4ccccc34)CC2)cc1", "activity change, negative = inhibition": "-10.2% (inactive)"}, {"smiles": "COc1ccc(S(=O)(=O)N2CCN(c3nc(-c4cccs4)nc4ccccc34)CC2)cc1OC", "activity change, negative = inhibition": "-9.79% (inactive)"}, {"smiles": "CCOc1ccc(S(=O)(=O)N2CCN(c3nc(-c4ccccc4)nc4ccccc34)CC2)cc1", "activity change, negative = inhibition": "-10.2% (inactive)"}, {"smiles": "O=S(=O)(c1cccc(Cl)c1)N1CCN(c2nc(-c3cccs3)nc3ccccc23)CC1", "activity change, negative = inhibition": "-10.8% (inactive)"}, {"smiles": "O=S(=O)(c1ccccc1)N1CCN(c2nc(-c3cccs3)nc3ccccc23)CC1", "activity change, negative = inhibition": "-11.3% (inactive)"}, {"smiles": "Cc1ccc(S(=O)(=O)N2CCN(c3nc(-c4ccc(F)cc4)nc4cc(Cl)ccc34)CC2)cc1", "activity change, negative = inhibition": "-11.1% (inactive)"}, {"smiles": "COc1ccc(S(=O)(=O)N2CCN(c3nc(-c4ccccc4)nc4ccccc34)CC2)cc1", "activity change, negative = inhibition": "-3.17% (inactive)"}, {"smiles": "O=S(=O)(c1ccc2c(c1)OCCO2)N1CCN(c2nc(-c3ccccc3)nc3ccccc23)CC1", "activity change, negative = inhibition": "-12.6% (inactive)"}, {"smiles": "O=[N+]([O-])c1cccc(S(=O)(=O)N2CCN(c3nc(-c4cccs4)nc4ccccc34)CC2)c1", "activity change, negative = inhibition": "-1.82% (inactive)"}, {"smiles": "O=S(=O)(c1ccc(F)cc1)N1CCN(c2nc(-c3cccs3)nc3ccccc23)CC1", "activity change, negative = inhibition": "-9.22% (inactive)"}, {"smiles": "O=S(=O)(c1ccc(Cl)cc1)N1CCN(c2nc(-c3ccc(Cl)cc3)nc3ccccc23)CC1", "activity change, negative = inhibition": "-12.3% (inactive)"}, {"smiles": "O=S(=O)(c1ccc(OC(F)(F)F)cc1)N1CCN(c2nc(-c3cccs3)nc3ccccc23)CC1", "activity change, negative = inhibition": "-12.6% (inactive)"}, {"smiles": "CCOC(=O)c1ccc(S(=O)(=O)N2CCN(c3nc(-c4ccccc4)nc4ccccc34)CC2)cc1", "activity change, negative = inhibition": "-7.72% (inactive)"}, {"smiles": "O=S(=O)(c1ccc(F)cc1)N1CCN(c2nc(-c3ccccc3)nc3ccccc23)CC1", "activity change, negative = inhibition": "-9.18% (inactive)"}, {"smiles": "Cc1ccc(S(=O)(=O)N2CCN(c3nc(-c4ccccc4)nc4ccccc34)CC2)cc1", "activity change, negative = inhibition": "-7.65% (inactive)"}, {"smiles": "O=S(=O)(c1cccc(Br)c1)N1CCN(c2nc(-c3cccs3)nc3ccccc23)CC1", "activity change, negative = inhibition": "-6.89% (inactive)"}, {"smiles": "O=S(=O)(c1ccc(C(F)(F)F)cc1)N1CCN(c2nc(-c3ccccc3)nc3ccccc23)CC1", "activity change, negative = inhibition": "-13.6% (inactive)"}, {"smiles": "O=S(=O)(c1ccccc1)N1CCN(c2nc(-c3ccc(F)cc3)nc3cc(Cl)ccc23)CC1", "activity change, negative = inhibition": "-1.96% (inactive)"}]}]}
